# Measured values reported in article PMC7862700, “An all-to-all approach to the identification of sequence-specific readers for epigenetic DNA modifications on cytosine”.
# Experiments:
# Assay in all cases: DAPPL (digital affinity profiling via proximity ligation, sequencing); 10 mM Tris-HCl pH 7.5, 50 mM NaCl, 1 mM DTT, 4% glycerol, room temperature, 30 min; GST-TFs on glutathione beads, 16-mer random dsDNA library, 0.1% formaldehyde crosslink after washing; high values mean tight binding
# [1] = molecular target: T1, FLI1 (Homo sapiens, UniProt Q01543 1-452); settings: protein: recombinant; tags: N-terminal GST; dsDNA, one strand shown
# T1 sequence: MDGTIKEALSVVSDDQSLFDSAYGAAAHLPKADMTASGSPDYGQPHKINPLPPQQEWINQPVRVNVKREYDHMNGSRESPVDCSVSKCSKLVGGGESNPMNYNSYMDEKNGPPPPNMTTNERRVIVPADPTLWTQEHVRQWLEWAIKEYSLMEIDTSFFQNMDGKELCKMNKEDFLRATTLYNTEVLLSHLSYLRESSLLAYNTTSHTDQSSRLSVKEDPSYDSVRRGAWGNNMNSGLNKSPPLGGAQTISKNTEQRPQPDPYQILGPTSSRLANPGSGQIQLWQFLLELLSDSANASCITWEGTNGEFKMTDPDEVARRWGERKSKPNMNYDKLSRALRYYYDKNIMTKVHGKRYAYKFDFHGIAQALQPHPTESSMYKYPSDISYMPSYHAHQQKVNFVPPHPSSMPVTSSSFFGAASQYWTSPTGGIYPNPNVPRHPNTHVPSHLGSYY
# Procedure, shortened: (§1)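 Pools were built from human transcription factors expressed in yeast as GST fusions, captured on glutathione beads and DNA-barcoded, along with a tag-only sample. Incubation with 200 nmole of a 16-mer random double-stranded DNA library lasted 30 min at room temperature in Tris/NaCl/DTT/glycerol buffer, and was followed by washing, 0.1% formaldehyde crosslinking, proximity ligation, PCR amplification and Illumina NextSeq500 sequencing. Binding signal is the quotient of each hexamer's read frequency for a factor and its frequency for the tag-only sample.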
# [2] = molecular target: T2, ELK1 (Homo sapiens, UniProt P19419 1-428); settings: protein: recombinant; tags: N-terminal GST; dsDNA, one strand shown
# T2 sequence: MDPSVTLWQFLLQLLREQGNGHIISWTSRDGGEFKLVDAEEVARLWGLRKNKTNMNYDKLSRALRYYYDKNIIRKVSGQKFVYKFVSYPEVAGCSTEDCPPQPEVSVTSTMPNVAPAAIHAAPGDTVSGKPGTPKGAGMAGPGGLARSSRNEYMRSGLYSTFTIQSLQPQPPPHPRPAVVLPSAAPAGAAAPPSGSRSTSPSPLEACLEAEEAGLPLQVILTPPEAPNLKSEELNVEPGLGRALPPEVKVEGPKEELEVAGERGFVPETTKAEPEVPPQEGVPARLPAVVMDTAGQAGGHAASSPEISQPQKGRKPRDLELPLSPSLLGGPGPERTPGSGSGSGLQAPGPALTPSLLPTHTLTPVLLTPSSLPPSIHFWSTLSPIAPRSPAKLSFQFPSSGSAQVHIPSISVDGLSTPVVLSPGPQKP
# Procedure, shortened: as §1
# [3] = molecular target: T3, GABPA (Homo sapiens, UniProt Q06546 1-454); settings: protein: recombinant; tags: N-terminal GST; dsDNA, one strand shown
# T3 sequence: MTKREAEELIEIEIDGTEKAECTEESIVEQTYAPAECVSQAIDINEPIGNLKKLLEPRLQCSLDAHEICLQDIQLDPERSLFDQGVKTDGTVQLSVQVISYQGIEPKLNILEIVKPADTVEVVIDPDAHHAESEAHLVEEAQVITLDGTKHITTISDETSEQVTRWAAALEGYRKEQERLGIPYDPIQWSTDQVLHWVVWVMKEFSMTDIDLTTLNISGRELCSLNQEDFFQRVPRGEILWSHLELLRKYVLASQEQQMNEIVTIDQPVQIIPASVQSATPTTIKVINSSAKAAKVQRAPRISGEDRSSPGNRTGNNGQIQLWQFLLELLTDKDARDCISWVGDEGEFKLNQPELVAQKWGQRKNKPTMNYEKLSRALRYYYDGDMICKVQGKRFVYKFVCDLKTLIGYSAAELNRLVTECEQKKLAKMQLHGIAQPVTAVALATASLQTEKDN
# Procedure, shortened: as §1
# [4] = molecular target: T4, ERG (Homo sapiens, UniProt P11308 1-479); settings: protein: recombinant; tags: N-terminal GST; dsDNA, one strand shown
# T4 sequence: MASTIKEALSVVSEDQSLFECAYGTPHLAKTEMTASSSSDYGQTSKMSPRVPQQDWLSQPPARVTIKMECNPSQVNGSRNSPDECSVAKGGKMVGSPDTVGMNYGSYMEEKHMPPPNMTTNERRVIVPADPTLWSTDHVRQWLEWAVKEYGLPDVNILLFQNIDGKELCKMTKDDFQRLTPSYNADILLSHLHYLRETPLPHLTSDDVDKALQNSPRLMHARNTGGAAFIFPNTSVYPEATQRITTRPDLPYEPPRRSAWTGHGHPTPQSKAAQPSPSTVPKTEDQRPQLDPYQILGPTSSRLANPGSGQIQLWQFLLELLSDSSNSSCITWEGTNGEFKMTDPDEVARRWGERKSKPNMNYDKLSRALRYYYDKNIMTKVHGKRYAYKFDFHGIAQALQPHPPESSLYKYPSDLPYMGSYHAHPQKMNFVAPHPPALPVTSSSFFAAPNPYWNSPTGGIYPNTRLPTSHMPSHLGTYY
# Procedure, shortened: as §1
# [5] = molecular target: ELF1 (Homo sapiens, UniProt P32519 1-619); settings: protein: recombinant; tags: N-terminal GST; dsDNA, one strand shown
# Sequence of ELF1 (P32519 whole entry): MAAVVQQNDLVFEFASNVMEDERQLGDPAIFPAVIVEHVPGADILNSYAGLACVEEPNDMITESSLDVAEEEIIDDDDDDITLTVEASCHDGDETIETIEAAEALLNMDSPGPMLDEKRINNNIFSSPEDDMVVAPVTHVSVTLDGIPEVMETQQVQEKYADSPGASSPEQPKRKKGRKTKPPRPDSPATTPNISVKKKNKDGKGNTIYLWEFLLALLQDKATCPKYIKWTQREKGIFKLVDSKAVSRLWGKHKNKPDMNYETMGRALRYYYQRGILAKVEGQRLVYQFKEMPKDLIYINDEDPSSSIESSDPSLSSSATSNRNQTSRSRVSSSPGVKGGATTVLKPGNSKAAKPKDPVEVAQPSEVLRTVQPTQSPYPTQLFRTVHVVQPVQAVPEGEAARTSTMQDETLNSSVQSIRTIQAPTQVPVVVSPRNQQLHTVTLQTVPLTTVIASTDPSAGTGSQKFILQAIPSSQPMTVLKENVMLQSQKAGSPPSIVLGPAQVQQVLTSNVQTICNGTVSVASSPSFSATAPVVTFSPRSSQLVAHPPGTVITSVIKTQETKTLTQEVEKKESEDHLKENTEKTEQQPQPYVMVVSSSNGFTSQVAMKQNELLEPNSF
# Procedure, shortened: as §1
# [6] = molecular target: T5, EHF (Homo sapiens, UniProt Q9NZC4 1-300); settings: protein: recombinant; tags: N-terminal GST; dsDNA, one strand shown
# T5 sequence: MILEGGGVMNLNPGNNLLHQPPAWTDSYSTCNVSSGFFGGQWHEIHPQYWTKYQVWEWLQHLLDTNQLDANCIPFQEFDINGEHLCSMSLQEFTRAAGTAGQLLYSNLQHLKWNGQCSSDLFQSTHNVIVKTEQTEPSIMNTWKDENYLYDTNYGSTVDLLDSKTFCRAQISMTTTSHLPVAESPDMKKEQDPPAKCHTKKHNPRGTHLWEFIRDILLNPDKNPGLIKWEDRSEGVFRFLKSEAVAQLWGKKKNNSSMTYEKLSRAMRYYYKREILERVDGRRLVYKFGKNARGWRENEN
# Procedure, shortened: as §1
# [7] = molecular target: SPI1 (Homo sapiens, UniProt P17947 1-270); settings: protein: recombinant; tags: N-terminal GST; dsDNA, one strand shown
# Procedure, shortened: as §1
# [8] = molecular target: T6, ELK3 (Homo sapiens, UniProt P41970 1-407); settings: protein: recombinant; tags: N-terminal GST; dsDNA, one strand shown
# T6 sequence: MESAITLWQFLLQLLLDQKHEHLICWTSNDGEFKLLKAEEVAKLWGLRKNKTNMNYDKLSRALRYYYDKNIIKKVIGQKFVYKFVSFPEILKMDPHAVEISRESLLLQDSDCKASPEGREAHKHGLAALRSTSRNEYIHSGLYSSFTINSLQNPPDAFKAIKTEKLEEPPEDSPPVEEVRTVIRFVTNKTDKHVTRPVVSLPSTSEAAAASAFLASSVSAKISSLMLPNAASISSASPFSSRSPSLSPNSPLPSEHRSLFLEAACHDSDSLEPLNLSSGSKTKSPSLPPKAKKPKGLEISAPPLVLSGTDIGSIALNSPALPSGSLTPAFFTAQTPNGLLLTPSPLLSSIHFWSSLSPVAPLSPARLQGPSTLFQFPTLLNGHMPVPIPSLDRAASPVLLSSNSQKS
# Procedure, shortened: as §1
# [9] = molecular target: ETV5 (Homo sapiens, UniProt P41161 1-510); settings: protein: recombinant; tags: N-terminal GST; dsDNA, one strand shown
# Sequence of ETV5 (P41161 whole entry): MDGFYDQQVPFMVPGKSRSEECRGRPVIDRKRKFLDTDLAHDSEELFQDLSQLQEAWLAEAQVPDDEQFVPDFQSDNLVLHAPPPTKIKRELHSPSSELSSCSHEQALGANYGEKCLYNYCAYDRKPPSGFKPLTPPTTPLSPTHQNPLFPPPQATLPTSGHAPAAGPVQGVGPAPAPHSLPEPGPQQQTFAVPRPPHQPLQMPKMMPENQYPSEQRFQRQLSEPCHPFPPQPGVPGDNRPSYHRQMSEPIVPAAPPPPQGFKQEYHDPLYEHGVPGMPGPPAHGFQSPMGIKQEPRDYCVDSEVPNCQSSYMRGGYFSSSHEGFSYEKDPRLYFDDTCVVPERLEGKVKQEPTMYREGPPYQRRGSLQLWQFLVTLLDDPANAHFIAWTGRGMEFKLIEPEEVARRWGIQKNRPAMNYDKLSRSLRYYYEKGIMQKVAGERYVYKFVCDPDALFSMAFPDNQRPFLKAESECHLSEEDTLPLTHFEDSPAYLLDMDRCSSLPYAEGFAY
# Procedure, shortened: as §1
# [10] = molecular target: HSF1 (Homo sapiens, UniProt Q00613 1-529); settings: protein: recombinant; tags: N-terminal GST; chain copies: 3; dsDNA, one strand shown
# Sequence of HSF1 (Q00613 whole entry): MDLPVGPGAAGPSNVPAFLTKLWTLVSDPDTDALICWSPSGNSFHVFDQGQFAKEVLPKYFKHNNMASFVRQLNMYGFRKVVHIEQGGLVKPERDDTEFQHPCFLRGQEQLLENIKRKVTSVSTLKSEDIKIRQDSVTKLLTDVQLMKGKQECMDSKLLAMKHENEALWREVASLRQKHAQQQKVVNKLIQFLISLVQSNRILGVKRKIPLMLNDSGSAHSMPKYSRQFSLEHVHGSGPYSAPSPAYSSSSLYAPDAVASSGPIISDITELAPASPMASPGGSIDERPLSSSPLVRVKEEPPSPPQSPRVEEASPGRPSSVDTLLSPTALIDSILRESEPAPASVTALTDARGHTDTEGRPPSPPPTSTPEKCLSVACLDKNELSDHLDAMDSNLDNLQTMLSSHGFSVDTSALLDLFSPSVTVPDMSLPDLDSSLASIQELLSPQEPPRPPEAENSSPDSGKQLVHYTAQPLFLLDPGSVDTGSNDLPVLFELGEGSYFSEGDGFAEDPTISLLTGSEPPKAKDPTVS
# Procedure, shortened: as §1
# [11] = molecular target: T7, SPIC (Homo sapiens, UniProt Q8N5J4 1-248); settings: protein: recombinant; tags: N-terminal GST; dsDNA, one strand shown
# T7 sequence: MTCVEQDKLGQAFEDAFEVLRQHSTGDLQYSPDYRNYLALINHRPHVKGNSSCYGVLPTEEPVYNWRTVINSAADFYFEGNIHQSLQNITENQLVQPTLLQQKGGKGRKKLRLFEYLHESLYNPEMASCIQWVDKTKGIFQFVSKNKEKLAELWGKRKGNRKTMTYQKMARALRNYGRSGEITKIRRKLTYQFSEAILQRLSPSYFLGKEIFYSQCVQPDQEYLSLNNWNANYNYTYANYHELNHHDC
# Procedure, shortened: as §1
# [12] = molecular target: ELF4 (Homo sapiens, UniProt Q99607 1-663); settings: protein: recombinant; tags: N-terminal GST; dsDNA, one strand shown
# Sequence of ELF4 (Q99607 whole entry): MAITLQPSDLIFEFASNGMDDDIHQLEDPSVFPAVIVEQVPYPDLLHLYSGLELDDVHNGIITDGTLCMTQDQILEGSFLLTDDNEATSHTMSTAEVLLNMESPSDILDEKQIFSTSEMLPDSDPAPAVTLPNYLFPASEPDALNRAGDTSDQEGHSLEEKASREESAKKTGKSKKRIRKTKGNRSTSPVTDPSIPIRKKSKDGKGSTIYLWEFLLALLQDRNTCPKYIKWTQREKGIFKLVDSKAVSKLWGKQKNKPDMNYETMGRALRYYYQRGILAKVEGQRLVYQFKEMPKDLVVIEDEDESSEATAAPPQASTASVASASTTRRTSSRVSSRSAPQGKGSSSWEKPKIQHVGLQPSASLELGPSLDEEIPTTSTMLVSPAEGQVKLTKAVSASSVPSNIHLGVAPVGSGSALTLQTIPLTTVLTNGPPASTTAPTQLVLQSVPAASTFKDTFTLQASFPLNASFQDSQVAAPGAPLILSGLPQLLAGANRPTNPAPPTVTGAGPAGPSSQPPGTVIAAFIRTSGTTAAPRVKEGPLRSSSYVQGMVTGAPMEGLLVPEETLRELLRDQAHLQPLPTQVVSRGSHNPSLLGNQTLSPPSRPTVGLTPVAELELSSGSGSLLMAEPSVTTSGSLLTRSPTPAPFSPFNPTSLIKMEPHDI
# Procedure, shortened: as §1
# [13] = molecular target: T8, ELK4 (Homo sapiens, UniProt P28324-2 1-405); settings: protein: recombinant; tags: N-terminal GST; dsDNA, one strand shown
# T8 sequence: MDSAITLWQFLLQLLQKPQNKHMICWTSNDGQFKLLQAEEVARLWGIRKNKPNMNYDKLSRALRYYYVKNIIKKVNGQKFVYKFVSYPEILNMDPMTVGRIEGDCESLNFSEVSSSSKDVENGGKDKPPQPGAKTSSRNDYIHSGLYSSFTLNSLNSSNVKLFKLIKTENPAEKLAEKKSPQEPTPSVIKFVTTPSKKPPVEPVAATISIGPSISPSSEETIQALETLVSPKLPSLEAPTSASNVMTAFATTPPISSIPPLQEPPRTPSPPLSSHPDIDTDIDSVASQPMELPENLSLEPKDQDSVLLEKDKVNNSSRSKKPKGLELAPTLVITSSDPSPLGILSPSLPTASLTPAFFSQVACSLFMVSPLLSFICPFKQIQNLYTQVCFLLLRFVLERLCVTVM
# Procedure, shortened: as §1
# [14] = molecular target: T9, ETV2 (Homo sapiens, UniProt O00321 1-342); settings: protein: recombinant; tags: N-terminal GST; dsDNA, one strand shown
# T9 sequence: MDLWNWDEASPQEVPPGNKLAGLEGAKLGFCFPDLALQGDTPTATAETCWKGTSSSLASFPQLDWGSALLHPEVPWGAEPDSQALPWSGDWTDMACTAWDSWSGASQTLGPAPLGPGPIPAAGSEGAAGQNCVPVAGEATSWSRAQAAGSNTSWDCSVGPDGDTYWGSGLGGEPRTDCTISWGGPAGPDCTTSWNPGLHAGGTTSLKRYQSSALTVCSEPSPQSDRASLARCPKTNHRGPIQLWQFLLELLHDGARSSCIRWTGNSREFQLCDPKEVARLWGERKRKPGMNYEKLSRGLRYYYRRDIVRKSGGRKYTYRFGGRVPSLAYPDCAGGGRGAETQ
# Procedure, shortened: as §1
# [15] = molecular target: T10, ELF3 (Homo sapiens, UniProt P78545 1-371); settings: protein: recombinant; tags: N-terminal GST; dsDNA, one strand shown
# T10 sequence: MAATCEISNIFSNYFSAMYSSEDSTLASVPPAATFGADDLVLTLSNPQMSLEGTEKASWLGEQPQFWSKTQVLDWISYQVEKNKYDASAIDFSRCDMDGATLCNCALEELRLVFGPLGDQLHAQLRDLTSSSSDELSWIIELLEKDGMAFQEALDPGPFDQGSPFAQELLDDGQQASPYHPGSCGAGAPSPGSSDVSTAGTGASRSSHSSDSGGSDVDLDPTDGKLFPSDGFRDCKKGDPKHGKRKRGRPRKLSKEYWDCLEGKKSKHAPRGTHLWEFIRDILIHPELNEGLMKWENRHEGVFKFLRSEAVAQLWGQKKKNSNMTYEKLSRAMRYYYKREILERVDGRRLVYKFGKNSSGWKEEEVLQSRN
# Procedure, shortened: as §1
# [16] = molecular target: CRX (Homo sapiens, UniProt O43186 1-299); settings: protein: recombinant; tags: N-terminal GST; dsDNA, one strand shown
# Sequence of CRX (O43186 whole entry): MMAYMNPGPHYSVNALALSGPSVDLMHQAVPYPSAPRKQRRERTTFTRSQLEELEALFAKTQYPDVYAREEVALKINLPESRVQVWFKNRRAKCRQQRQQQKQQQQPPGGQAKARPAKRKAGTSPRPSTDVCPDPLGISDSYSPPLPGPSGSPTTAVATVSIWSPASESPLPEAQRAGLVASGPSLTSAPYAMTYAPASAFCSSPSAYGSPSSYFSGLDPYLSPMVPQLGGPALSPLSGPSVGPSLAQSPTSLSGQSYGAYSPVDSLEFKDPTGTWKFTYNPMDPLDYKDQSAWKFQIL
# Procedure, shortened: as §1
# [17] = molecular target: ETV1 (Homo sapiens, UniProt P50549 1-477); settings: protein: recombinant; tags: N-terminal GST; dsDNA, one strand shown
# Sequence of ETV1 (P50549 whole entry): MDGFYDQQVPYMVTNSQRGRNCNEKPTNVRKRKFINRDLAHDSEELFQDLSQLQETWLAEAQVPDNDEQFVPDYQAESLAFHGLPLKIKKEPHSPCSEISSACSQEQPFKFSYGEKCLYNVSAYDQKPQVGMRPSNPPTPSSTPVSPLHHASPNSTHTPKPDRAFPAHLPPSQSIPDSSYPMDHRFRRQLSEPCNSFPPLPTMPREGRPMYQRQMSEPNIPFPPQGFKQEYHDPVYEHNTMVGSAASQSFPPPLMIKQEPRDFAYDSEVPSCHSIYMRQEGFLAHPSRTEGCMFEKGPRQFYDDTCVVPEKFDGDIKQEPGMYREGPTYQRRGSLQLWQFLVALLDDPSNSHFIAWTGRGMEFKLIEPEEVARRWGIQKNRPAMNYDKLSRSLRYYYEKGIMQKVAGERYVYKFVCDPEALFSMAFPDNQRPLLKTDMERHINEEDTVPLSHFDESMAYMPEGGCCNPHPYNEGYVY
# Procedure, shortened: as §1
sequence,measurement,setting,value
AAGAAG,binding signal,[1],"1.05 fold enrichment (6-mer frequency, TF over GST control)"
same,binding signal,[2],"1.09 fold enrichment (6-mer frequency, TF over GST control)"
same,binding signal,[3],"1.01 fold enrichment (6-mer frequency, TF over GST control)"
same,binding signal,[4],"1.06 fold enrichment (6-mer frequency, TF over GST control)"
same,binding signal,[5],"1.05 fold enrichment (6-mer frequency, TF over GST control)"
same,binding signal,[6],"1.07 fold enrichment (6-mer frequency, TF over GST control)"
same,binding signal,[7],"1.13 fold enrichment (6-mer frequency, TF over GST control)"
same,binding signal,[8],"1.05 fold enrichment (6-mer frequency, TF over GST control)"
same,binding signal,[9],"1.08 fold enrichment (6-mer frequency, TF over GST control)"
same,binding signal,[10],"1.44 fold enrichment (6-mer frequency, TF over GST control)"
same,binding signal,[11],"1.23 fold enrichment (6-mer frequency, TF over GST control)"
same,binding signal,[12],"1.06 fold enrichment (6-mer frequency, TF over GST control)"
same,binding signal,[13],"1.18 fold enrichment (6-mer frequency, TF over GST control)"
same,binding signal,[14],"1.19 fold enrichment (6-mer frequency, TF over GST control)"
same,binding signal,[15],"1.26 fold enrichment (6-mer frequency, TF over GST control)"
same,binding signal,[16],"1.21 fold enrichment (6-mer frequency, TF over GST control)"
same,binding signal,[17],"1.1 fold enrichment (6-mer frequency, TF over GST control)"
